These results are taken from PubChem BioAssay.

Values without a mark were called inactive. Calls of active or inactive are those of the source.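 How the source made its calls, unless noted: active means mean inhibition above 46.5%, the solvent-only control mean plus 3 SD; inactive means the rest.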

In assay [1] the test system is transactivating tegument protein VP16 (Human herpesvirus 1). Briefly: compounds suppressing VP16-driven luciferase signal – cell-based, luminescence, single concentration, counter-screen for SRC2 inhibitor project (AID 652007; in the data active means inhibition above about 36%). As to conditions: cell-based VP16 transactivation luciferase reporter, at 8.9 µM, hits give high values. On the technique in general: A counterscreen serves to expose hits that act by an unwanted route or on another target.

Assay [2] concerns the target Nuclear receptor coactivator 2 (Homo sapiens) (UniProt Q15596). Briefly: inhibition of GAL4-SRC2 driven luciferase expression – cell-based, luminescence, HEK293, triplicate, confirmation (AID 652008).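 Further: 0% = DMSO-treated cells and 100% = Gossypol at 36 µM.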 As to conditions: HEK293 GAL4-SRC2 luciferase reporter, at 8.9 µM, hits give high values. Background: In a reporter assay the amount or activity of a reporter protein is the signal.

Nuclear receptor coactivator 2 (Homo sapiens), sequence (Q15596 whole entry, looked up, the tested form may be a part): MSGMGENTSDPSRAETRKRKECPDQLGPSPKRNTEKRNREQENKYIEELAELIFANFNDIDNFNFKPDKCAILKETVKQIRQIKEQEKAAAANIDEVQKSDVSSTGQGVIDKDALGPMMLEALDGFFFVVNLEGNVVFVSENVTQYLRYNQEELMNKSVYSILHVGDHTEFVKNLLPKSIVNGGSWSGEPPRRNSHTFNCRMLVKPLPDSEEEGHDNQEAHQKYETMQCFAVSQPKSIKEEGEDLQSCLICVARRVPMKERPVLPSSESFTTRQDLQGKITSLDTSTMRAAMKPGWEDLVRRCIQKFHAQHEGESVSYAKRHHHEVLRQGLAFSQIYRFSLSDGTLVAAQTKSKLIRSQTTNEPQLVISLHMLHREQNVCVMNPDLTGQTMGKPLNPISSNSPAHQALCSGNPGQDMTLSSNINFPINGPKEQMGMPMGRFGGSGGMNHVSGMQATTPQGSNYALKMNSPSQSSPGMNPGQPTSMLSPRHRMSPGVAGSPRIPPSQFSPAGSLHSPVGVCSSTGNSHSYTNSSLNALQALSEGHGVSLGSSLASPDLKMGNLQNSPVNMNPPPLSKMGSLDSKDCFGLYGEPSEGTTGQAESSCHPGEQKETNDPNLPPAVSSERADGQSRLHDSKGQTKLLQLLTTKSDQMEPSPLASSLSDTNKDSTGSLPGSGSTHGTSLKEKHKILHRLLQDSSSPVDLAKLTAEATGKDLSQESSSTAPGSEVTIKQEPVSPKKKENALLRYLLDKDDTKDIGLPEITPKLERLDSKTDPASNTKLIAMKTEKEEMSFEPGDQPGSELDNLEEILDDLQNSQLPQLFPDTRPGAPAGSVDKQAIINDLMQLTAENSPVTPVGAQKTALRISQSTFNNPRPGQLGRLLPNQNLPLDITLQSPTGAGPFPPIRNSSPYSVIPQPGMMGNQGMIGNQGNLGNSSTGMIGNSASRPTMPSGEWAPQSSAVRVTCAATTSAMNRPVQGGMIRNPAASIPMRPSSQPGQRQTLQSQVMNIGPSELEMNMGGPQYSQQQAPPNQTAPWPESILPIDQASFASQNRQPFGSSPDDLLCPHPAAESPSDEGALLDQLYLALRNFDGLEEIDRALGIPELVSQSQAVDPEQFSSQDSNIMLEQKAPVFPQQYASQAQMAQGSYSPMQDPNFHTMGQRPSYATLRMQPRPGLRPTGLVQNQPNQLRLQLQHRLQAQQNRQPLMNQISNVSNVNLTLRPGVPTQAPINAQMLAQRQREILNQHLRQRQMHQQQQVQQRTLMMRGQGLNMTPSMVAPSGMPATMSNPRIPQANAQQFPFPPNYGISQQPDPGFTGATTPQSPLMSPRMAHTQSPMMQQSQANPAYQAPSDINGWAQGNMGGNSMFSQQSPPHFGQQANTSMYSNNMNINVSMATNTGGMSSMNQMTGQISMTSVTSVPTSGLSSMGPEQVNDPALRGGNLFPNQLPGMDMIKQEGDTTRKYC

On to `CC(C)(CN1CCC(Cc2ccccc2)CC1)NS(=O)(=O)c1ccccc1`, for which the inhibition (commonly the drop in the measured response relative to a control, in per cent) was 13.9% in assay [1] and 32.5% in assay [2].

For the compound `COc1ccc(NC(=O)CSCC(=O)Nc2ccccc2C(=O)N2CCCCC2)cc1`, the inhibition in assay [1] was -8.77%; in assay [2], -20.5%.

With `CC(=O)Nc1ccc(Nc2nc(C)c([N+](=O)[O-])c(N(C)c3ccccc3)n2)cc1`, the inhibition was 32.4% in assay [1] and 49.2% (active) in assay [2].

For `COc1cccc(N2C(=O)CC(NNC(=O)c3cccs3)C2=O)c1` (centres undefined), the inhibition in assay [1] is -15.3%; in assay [2] it was -23.7%.

Consider `Cc1ccc(S(=O)(=O)Nc2ccccc2C(=O)N2CCCC2)cc1`, for which the inhibition in assay [1] is -24.9%; in assay [2], 0.98%.

Regarding `COCCN=C1Sc2nc3c(C)cccc3cc2CN1Cc1ccco1`, the inhibition was -12% in assay [1] and 4.64% in assay [2].

With `CC(C)(C)c1ccc(Oc2ccc(NC(=O)c3ccco3)cn2)cc1`, the inhibition in assay [1] was 30.6%; in assay [2], 42.2%.

Consider `O=C(c1c[nH]c2ccccc12)C(Cl)c1ccccc1` (centres undefined), for which the inhibition in assay [1] was 27.7%; in assay [2], 33.8%.

With `COc1ccc(C2CC(c3cccs3)=NN2C(=O)CCl)cc1OC` (centres undefined), the inhibition in assay [1] is 42.5% (active); in assay [2] it was 6.43%.

On to `Cc1cc(=O)oc2cc(OCC(=O)NC3CCCC3)ccc12`, for which the figures for the inhibition in assay [1] and in assay [2] were -12.6% and -25.6%, respectively.

Turning to `COc1cc2ncnc(NCc3ccc4c(c3)OCO4)c2cc1OC`, the inhibition in assay [1] was 7.59%; in assay [2], -5.74%.

Take `O=C(N/N=C\c1cc(Br)c(Br)o1)C1COc2ccccc2O1` (centres undefined): the inhibition in assay [1] is -16.1%; in assay [2], -4.84%.

Consider `CCc1ccc(/C=C2\SC(=S)N(CCC(=O)NC3=NCCS3)C2=O)cc1`, for which the inhibition in assay [1] was -67.3%; in assay [2], 75% (active).

On to `Cc1cc(=O)n2c3c(c4c(cc13)c(CN(C)C)cc(=O)n4C)OC2`, for which the inhibition in assay [1] was 2.33%; in assay [2], -129%.

On to `COc1cc(C)c(Br)cc1S(=O)(=O)NCc1cccs1`, for which the values for the inhibition in assay [1] and in assay [2] were -10.6% and -12.6%, respectively.

Regarding `O=C(CCCN1C(=O)/C(=C/c2ccc3c(c2)OCO3)SC1=S)Nc1ccc(C(=O)O)cc1`, the figures for the inhibition in assay [1] and in assay [2] were 53.6% (active) and 36.2%, respectively.

Take `COc1ccc(NS(=O)(=O)c2ccc(OC)c(N(C)S(=O)(=O)c3ccc(Cl)cc3)c2)cc1`: the inhibition in assay [1] is 17.3%; in assay [2], 31.2%.

As to `NC(=O)CC(NC(=O)c1ccc(Br)cc1)c1ccc(N2CCCCCC2)c([N+](=O)[O-])c1` (centres undefined), the inhibition was 9.13% in assay [1] and 23.3% in assay [2].

For `COc1ccc(C(=O)OCC(=O)Nc2ccc3c(c2)OCCO3)c(OC)c1`, the figures for the inhibition in assay [1] and in assay [2] were 6.79% and -39%, respectively.

Regarding `COc1cccc(CNC(=O)C2CCN(S(=O)(=O)c3ccc(F)cc3)CC2)c1`, the values for the inhibition in assay [1] and in assay [2] were 16.3% and -10.1%, respectively.

Turning to `CCC(C)C(NC(=O)OCc1ccccc1)C(=O)OCN1C(=O)c2ccccc2C1=O` (centres undefined), the inhibition is -13.9% in assay [1] and -8.71% in assay [2].

Consider `COc1cc(Nc2nc(-c3ccccc3)c3cc(C)ccc3n2)cc(OC)c1OC`, for which the figures for the inhibition in assay [1] and in assay [2] were 6.86% and 10.7%, respectively.

In the case of `CCn1c(SCC(=O)c2ccc(-c3ccccc3)cc2)nnc1-c1ccc(C(C)(C)C)cc1`, the results for the inhibition in assay [1] and in assay [2] were 22.6% and 31.3%, respectively.

`CC(=O)C1=CCC(c2ccccc2Cl)N(S(=O)(=O)c2ccc(C)cc2)C1` (centres undefined): the inhibition in assay [1] was 13.9%; in assay [2] it was 15.3%.

On to `CN(C)c1ccc(C(C[N+](=O)[O-])c2c(N)n(C)c(=O)n(C)c2=O)c(F)c1C#N` (centres undefined), for which the inhibition in assay [1] was 6.34%; in assay [2], 6.89%.

Turning to `O=[N+]([O-])c1ccc(Oc2ccc(F)cc2Br)c2ccncc12`, the inhibition in assay [1] is 7.49%; in assay [2], 50.2% (active).

`Clc1cccc(CN2CCN(c3ncc(Cc4ccccc4)cn3)CC2)c1Cl`: the inhibition is -0.77% in assay [1] and 24.5% in assay [2].

On to `C[C@H]1CN([C@@H](C)CO)S(=O)(=O)c2ccc(Br)cc2O[C@H]1CN(C)Cc1ccccc1F`, for which the inhibition in assay [1] is 22.8%; in assay [2] it was 16.8%.

`Cc1c(CCC(=O)O)c(=O)oc2cc(OCc3ccccc3Br)ccc12`: the inhibition in assay [1] is 19.4%; in assay [2] it was 20.1%.

Turning to `O=C1N[C@@H](Cc2ccccc2)C(=O)N2[C@H]1CSCCS2(=O)=O`, the figures for the inhibition in assay [1] and in assay [2] were -5.16% and -25.1%, respectively.

With `O=C1c2ccccc2S(=O)(=O)N1Cc1nc2ccccc2s1`, the inhibition in assay [1] is 6.44%; in assay [2], 31.4%.

In the case of `O=c1[nH]nc(Sc2ncnc3sccc23)n1CCc1ccccc1`, the inhibition is 14.9% in assay [1] and 47.5% (active) in assay [2].
